# Screening results as filed in PubChem BioAssay.
# KinaseGlo FLuc: counter-screen: inhibitors of Kinase-Glo firefly luciferase. actives 0.28% (n = 200,000). Kinase-Glo luciferase, ATP luminescence, 8 min. Potency, µM (top dose mostly 38.3 µM), inactives show top-dose activity change, negative = inhibition, actives largely listed as inhibitors. Q27757; also: % is scaled to controls: 0 for no effect and ±100 for the full control effect; nearly all actives have a fitted effect of over 60% in size
#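 Compound is pinned into ATP-containing buffer (10 uM ATP, imidazole pH 7.2, 7 mM MgCl2). Kinase-Glo luciferase reagent is then added. Light output is recorded following an 8-min room-temperature incubation.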
# NPC1 prom act: NPC1 promoter activation; Potency, µM (highest dose often 9.22 µM), inactives show at the highest dose activation, usual class: activators; Huh7 NPC1 promoter luciferase reporter, 24 h; actives 2.4% (n = 320,000); also: % of control where 0% means no effect; nearly all actives have a fitted effect of over 60% in size
#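 Stably transfected Huh7 (NPC1 promoter→luciferase), 1500 cells/well in Opti-MEM + 10% FBS, 2 h settle, then compound 24 h at 37 °C. Luminescence after 10 min with Amplite reagent.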
# FLuc counter: inhibits or activates purified firefly luciferase, miR-21 counter-screen | purified FLuc, Km substrates, luminescence inhibition | Potency, µM (top dose mostly 57.5 µM), inactives show at the highest dose activity change, negative = inhibition, actives largely listed as inhibitors | actives 6.9% (n = 360,000) | AID 588342;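 also: plate controls were vehicle for no effect and reference inhibitor for full effect; nearly all actives have a fitted effect of over 55% in size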
# Target sequence (P08659 whole entry, looked up): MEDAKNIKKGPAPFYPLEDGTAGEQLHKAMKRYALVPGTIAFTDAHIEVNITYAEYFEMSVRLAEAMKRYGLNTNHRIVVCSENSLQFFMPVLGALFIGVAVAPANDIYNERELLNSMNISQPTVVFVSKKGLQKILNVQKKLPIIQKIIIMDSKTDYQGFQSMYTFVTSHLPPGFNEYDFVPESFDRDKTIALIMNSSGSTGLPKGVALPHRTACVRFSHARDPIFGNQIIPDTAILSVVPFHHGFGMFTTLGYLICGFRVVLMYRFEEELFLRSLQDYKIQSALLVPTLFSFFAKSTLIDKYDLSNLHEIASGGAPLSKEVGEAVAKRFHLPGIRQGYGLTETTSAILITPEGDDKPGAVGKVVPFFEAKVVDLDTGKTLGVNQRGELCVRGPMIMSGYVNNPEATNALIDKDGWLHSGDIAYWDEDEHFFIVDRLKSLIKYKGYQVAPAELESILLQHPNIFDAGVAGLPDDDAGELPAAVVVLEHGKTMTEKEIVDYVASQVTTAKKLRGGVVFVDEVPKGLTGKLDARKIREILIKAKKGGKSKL
#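 Purified P. pyralis luciferase (10nM final) with 10uM D-luciferin and 10uM ATP (Km levels) in 50mM Tris acetate pH 7.5, 10mM Mg acetate, 0.01% Tween-20, 0.05% BSA; qHTS 6-point titration, ~60 µM downward; luminescence read.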
# ELG1 genotoxic: induces genotoxicity in HEK293T cells with luciferase-tagged ELG1; HEK293T ELG1-luciferase reporter, luminescence, 16 h; Potency, µM (highest dose often 46 µM), without a hit: at the highest dose activity change, positive = activation, actives largely listed as activators; actives 1.3% (n = 330,000); AID 504466; also: % of control where 0% means no effect; nearly all actives have a fitted effect of over 60% in size
#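 16 hr compound incubation (37 °C, 5% CO2) of HEK293T cells carrying luciferase-tagged ELG1; luciferase then measured by ONE-Glo luminescence after 30 min at RT.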
# SMN2 splice up: increases expression of the SMN2 splice variant; HEK293 SMN2-luciferase splicing reporter, luminescence, 30-36 h; Potency, µM (titrated, usually from 46.1 µM), for inactives: at the top dose activity change, positive = activation, usual class: activators; actives 2.8% (n = 210,000); AID 1458; also: % of control where 0% means no effect; nearly all actives have a fitted effect of over 55% in size
#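 HEK293 cells carry an SMN2 minigene-luciferase reporter in which exon 7 inclusion puts luciferase in frame. Cells were seeded at 2000 cells/well, attached for 10-12 hours, then exposed to compounds for 30-36 hours at 37C before ONE-Glo luminescence.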
# Rab9 prom act: activates the Rab9 promoter. Huh7 Rab9 promoter-luciferase reporter, luminescence, 24 h. actives 2.8% (n = 320,000). Potency, µM (doses to about 9.22 µM), for inactives: top-dose activation, negative = inhibition, most hits filed as activators; also: % of control where 0% means no effect; nearly all actives have a fitted effect of over 60% in size
#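 Luciferase signal after 10 min detection reagent at ambient indicates Rab9 promoter upregulation; stably transfected Huh7 cells were treated 24 h with compound in DMSO at 37 °C, 5% CO2.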
# Numbers without * were called inactive; ? = inconclusive; · = no result given; [ ] = dose if it differs, or a comment. This is a sample that favours compounds with a hit; in the whole collection about 7.5% have one here. Calls follow the shape of the dose curve; as a rule, active = well fitted curve in the direction sought with a large enough effect; inconclusive = small, poorly fitted or top-dose-only effect, or another doubt; inactive = no such curve, though single readings can be large; an effect the other way counts as inactive or inconclusive. Potency is read from the fitted curve at half-maximal effect.
SMILES,KinaseGlo FLuc,NPC1 prom act,FLuc counter,ELG1 genotoxic,SMN2 splice up,Rab9 prom act
CCOc1ccccc1NC(=O)Nc1ccc2c(c1)OCO2,·,26.3%,21.3µM*,11.2%,·,?
Cc1ccc(CC(=O)Nc2nc3c(s2)CCCC3)cc1,-2.0%,9.3%,?,25.6%,·,7.5%
COc1ccc(C(=O)Nc2ccc([N+](=O)[O-])cn2)c(OC)c1,·,1.12µM*,0.301µM*,1.16µM*,·,0.447µM*
COc1ccc(-c2cc(C(=O)NC(C)C)no2)cc1,-3.1%,2.51µM*,5.36µM*,6.51µM*,12.6µM*,1.12µM*
COc1ccc(-n2nc(C(=O)c3cccs3)cc(-c3nc4ccccc4[nH]3)c2=N)cc1,-1.5%,-5.9%,-1.4%,23.1µM*,?,0.0%
CCOc1ccc(N(CC)S(=O)(=O)N2CCCC(C(=O)NCc3ccccc3OCC)C2)cc1 (stereo not given),·,·,3.9%,·,·,·
COc1ccc(-c2cc(C(=O)N/N=C\c3cc(OC)c(OC)c(OC)c3)[nH]n2)cc1,-2.8%,·,·,·,·,·
O=C(O)/C=C\C(=O)Nc1ccc(N2CCN(c3ccc(Cl)cc3)CC2)cc1,-2.8%,-7.3%,15.1µM*,-1.0%,·,-14.5%
O=C(COC(=O)c1cccc(S(=O)(=O)NCc2ccccc2)c1)c1ccc2c(c1)OCCO2,3.0%,-1.9%,1.35µM*,-4.4%,-15.0%,-3.1%
Cc1ccc(OCC(=O)Nc2cccc(-c3nnc(-c4ccccc4)o3)c2)cc1,1.3%,?,?,2.3%,25.1µM*,?
COc1ccc(NC(=O)Nc2nnc(-c3cccs3)s2)cc1,·,4.47µM*,?,17.1%,·,3.98µM*
Cc1nc2c3ccccc3nc(NNC(=O)CCC(=O)N3CCN(c4cc(Cl)ccc4C)CC3)n2n1,·,·,-17.4%,·,0.5%,·
O=C(COc1ccccc1)Nc1nc2cc3c(cc2s1)OCCO3,·,-0.2%,-16.6%,?,·,5.4%
CCOC(=O)c1c(NC(=O)CN2C(=O)C(=O)N(C(C)C)C2=O)sc(C)c1CC,·,-0.1%,·,-1.7%,·,-0.6%
CCOC(=O)c1c(C)[nH]c(C)c1C(=O)COC(=O)CNC(=O)C1CCCCC1,-0.1%,-5.6%,2.8%,3.4%,11.7%,-1.2%
CC1CCCC(NC(=O)CCC(=O)NCc2ccccc2)C1C (stereo not given),·,0.9%,1.4%,-2.3%,·,2.3%
COc1ccccc1OCc1cc(C(=O)N(C)CCC2CCCCO2)no1 (stereo not given),·,2.51µM*,12µM*,10.3µM*,·,1.58µM*
OCC1CCCN(C(=S)Nc2ccc(OC(F)F)cc2)C1 (stereo not given),·,25.6%,16.9µM*,?,·,28.9%
C=CCNC(=O)c1onc(CSc2cc(C)ccc2C)c1C(=O)O,-1.1%,-3.9%,-11.7%,-3.8%,31.6µM*,-3.2%
Cc1cc(N(C)C)ccc1N=Nc1ccc2ncccc2c1,·,3.16µM*,0.426µM*,4.61µM*,·,0.891µM*
O=C(/C=C/c1ccco1)Nc1nc(-c2ccc(F)c(F)c2)cs1,·,3.9%,?,-10.2%,·,2.4%
CC(=O)c1ccc(NC(=O)Nc2ccc(Cl)cc2)cc1,-2.8%,1.41µM*,12µM*,2.06µM*,12.6µM*,1.41µM*
CCN(CC)S(=O)(=O)c1ccc2c(c1)N(CC(=O)NCc1ccc(F)cc1)C(=O)CO2,·,·,2.8%,·,-9.4%,·
COc1ccc(Oc2cnc3ccccc3n2)cc1,-0.2%,?,-10.4%,-2.9%,19.2%,3.55µM*
O=C(Nc1cccc(Cl)c1Cl)c1cc2nc(-c3ccc4c(c3)OCO4)cc(C(F)(F)F)n2n1,·,·,3.6%,·,8.2%,·
SMILES,KinaseGlo FLuc,NPC1 prom act,FLuc counter,ELG1 genotoxic,SMN2 splice up,Rab9 prom act
CCSc1cc(C)nc2c(-c3ccc(Cl)cc3)c(C)nn12,-4.6%,-2.7%,-0.6%,0.5%,-12.5%,-1.5%
Cc1cc([N+](=O)[O-])ccc1NC(=O)c1csc(C)c1C,·,1.41µM*,3.79µM*,4.11µM*,·,2µM*
CCOC(=O)CSc1nc2ccccc2c(=O)n1C,-1.7%,-3.3%,-0.1%,-0.2%,?,-5.7%
Cc1ccc(C(=O)CC(=O)COc2ccc(Cl)cc2C)cc1,-0.7%,0.1%,-5.9%,-4.8%,6.5%,0.4%
CCCc1ccc2oc(C(=O)N(C)Cc3nccs3)c(C)c2c1,·,?,15.1µM*,23.1µM*,·,?
COc1ccc(CNc2ccc(Br)cc2)cc1,1.3%,?,23.9µM*,?,-0.7%,?
COc1ccc(CCNC(=O)Cc2c(C)c3c(cc(C)c4c(C)coc43)oc2=O)cc1OC,·,·,-8.5%,·,-6.5%,·
COc1ccc(NC(=O)NCc2ccccc2F)cc1OC,2.3%,-2.5%,-4.1%,-0.8%,11.0%,-2.5%
CC(=O)Nc1nc2ccc(S(=O)(=O)N3CCCCC3)cc2s1,·,-2.8%,4.1%,-0.4%,·,-0.1%
O=C(Nc1ccc2c(c1)N(C1CCCC1)C(=O)c1ccccc1S2)c1cccc(F)c1,·,·,6.7%,·,·,·
Cc1ccccc1-c1nc(-c2cccnc2)no1,9.5%,?,10.7µM*,?,?,?
COc1ccccc1N1CCN(C(=O)c2cc3c(=O)n(Cc4ccco4)ccc3nc2C)CC1,·,·,4.7%,·,·,·
Cc1nc(NCCc2ccccc2)sc1C(=O)O,·,?,16.9µM*,13.4%,·,29.1%
CCc1ccn2cc(-c3cc(-c4ccccc4)no3)nc2c1,·,-30.6%,0.0675µM*,?,·,-35.8%
O=C(N1CCCC1)C(F)(F)Oc1ccc(F)cc1,-6.2%,0.6%,2.8%,5.4%,-2.6%,-5.3%
OC(COc1ccccc1)CN1CCOCC1 (stereo not given),2.7%,-5.9%,11.6%,1.3%,13.9%,6.6%
O=c1nc(NCc2ccco2)sc2ncccc12,2.3%,7.1%,-1.9%,11.5%,·,0.0%
O=C(Nc1nnc(-c2cccs2)s1)c1cccc(F)c1,0.6%,1.78µM*,?,?,8.91µM*,0.891µM*
COc1ccc(-c2nnc(SC)o2)c(OC)c1,2.0%,13.1%,?,?,27.4%,23.1%
O=C(c1cc(-c2ccncc2)nc2ccccc12)N1CCN(c2ncccn2)CC1,·,·,·,-4.6%,·,·
COc1cccc(-n2c(SCC(N)=O)nc3c([nH]c4ccccc43)c2=O)c1,2.4%,1.0%,-12.1%,13.8%,12.6µM*,2.4%
O=[N+]([O-])c1cc(/C=N/NC(=S)Nc2ccccc2Cl)ccc1Cl,-0.8%,2.3%,6.1%,-4.4%,8.0%,-10.4%
COc1ccc(OC)c(CNc2ncnc3onc(-c4ccc(Cl)cc4)c23)c1,·,·,4.0%,·,-4.4%,·
COc1ccc(-c2noc(-c3ccc(C)cc3Cl)n2)cc1OC,·,·,?,·,8.8%,·
COc1ccc(-c2cc(C(=O)N3CCCCCC3)c3ccccc3n2)cc1,·,0.3%,6.75µM*,-1.1%,·,0.4%
N#CCC(=O)Nc1ccc(C(=O)N2CCN(S(=O)(=O)c3ccc4ccccc4c3)CC2)cc1,·,-2.6%,1.9%,0.2%,·,4.1%
Cc1ccsc1/C=N/Nc1ncnc2nc[nH]c12,?,2.51µM*,19µM*,14.6µM*,11.2µM*,3.55µM*
Cc1cc(NS(=O)(=O)c2ccc(NC(=O)COc3c(C)cc(Br)cc3C)cc2)no1,·,-3.1%,-1.2%,-24.8%,14.7%,-2.3%
CCOc1ccccc1NC(=O)CSc1nnc(CC)c(CC)n1,·,·,3.0%,·,·,·
c1ccc(OCc2cc(-c3ccccc3)no2)cc1,-1.5%,?,12µM*,16.9%,?,2.82µM*
